Reference: PubChem BioAssay AID2314 (National Center for Advancing Translational Sciences (NCATS), 2010)
Several values for one entry are separate records, joined by “and”; a condition that tells them apart may be missing. Identical values can stand only once. Among all 300,000 compounds or so, about 37,000 (12%) were called active. Rule as the data show it: active = max response mostly above about 13% (no sharp cut-off); inactive = mostly below about 14%. For the sample, actives were picked, then their nearest neighbours and some compounds at random.

Assay: Cycloheximide Counterscreen for Small Molecule Inhibitors of Shiga Toxin; also: read at 38.3 µM for the half of the compounds with a filed dose; 0% is about no effect
Settings: cell reporter, cycloheximide protein synthesis inhibition counterscreen; stronger effect = higher value

SMILES | max response
CCN(CC)CCC(c1ccc2c(c1)OCO2)c1c(OC)cc(OC)c2c(-c3ccccc3)cc(=O)oc12 (stereo unspecified) | -5.1% (inactive) and -16.4% (inactive)
COCc1c(C(=O)N/N=C\c2cccnc2)nnn1-c1nonc1N | -4.36% (inactive)
CN(C)c1ccc(NC(=O)CN2C3CCCC2CC(NC(=O)c2ccccc2)C3)cc1 (stereo unspecified) | -6.36% (inactive)
COc1cc2c3c(c1)/C(=C1/SC(=S)NC1=O)C(=O)N3C(C)(C)C=C2C | -0.91% (inactive)
COc1ccc(NC(=O)CSc2ccc(-c3ccco3)nn2)c(OC)c1 | 9.5% (inactive)
Cc1[nH]n(-c2ccc(Cl)cc2)c(=O)c1/C=N/n1c(C)nc2ccccc2c1=O | -2.58% (inactive)
COc1ccccc1C(=O)Nc1cccc(C(=O)N2CCOCC2)c1 | -2.39% (inactive)
CCCc1nnc(NC(=O)c2cc(OC)cc(OC)c2)s1 | 8.3% (inactive)
COc1ccc(CNC(=O)c2ccc3oc(C(C)C)nc3c2)cc1 | 43.8% (active)
Cc1ccc(CS(=O)Cc2ccc(C(=O)N3CCOCC3)o2)cc1 (stereo unspecified) | 0.901% (inactive)
COC(=O)c1c(NC(=O)c2ccc(S(=O)(=O)N3CCOCC3)cc2)sc2c1CCN(C(C)C)C2 | -1.08% (inactive)
O=C(c1ccccc1)N1CCN(C(=O)c2cc3nc(-c4ccccc4)cc(C(F)(F)F)n3n2)CC1 | -1.97% (inactive)
O=C(Nc1ccc(C(=O)O)c(O)c1)c1ccccc1 | -3.21% (inactive)
Cc1ccc(C(C)(C)C)c(OCCCCN2CCCC2)c1 | -1.44% (inactive)
Cc1ccc(CN2C(=O)N/C(=C/c3cc(C)n(-c4ccccn4)c3C)C2=O)cc1 | 33.6% (active)
O=c1c2ccccc2ncn1CCCCOc1ccccc1F | 1.24% (inactive)
Cc1cc(-c2ccc(S(=O)(=O)N3CCN(c4cccc(C(F)(F)F)c4)CC3)s2)on1 | 1.18% (inactive)
Cc1c(Cl)cccc1NC(=S)NCC(O)c1ccccc1 (stereo unspecified) | 7.6% (inactive)
COc1ccc(NC(=O)c2cc3nc(-c4ccccc4)cc(C)n3n2)cc1OC | -3.85% (inactive)
O=C1C(=O)N(CCCN2CCOCC2)C(c2ccc([N+](=O)[O-])cc2)/C1=C(\O)c1ccc2c(c1)OCCO2 (stereo unspecified) | 13.6% (inactive)
CC(c1ccco1)N(C(=O)c1ccc(S(=O)(=O)N2CCCCC2)cc1)c1ccccn1 (stereo unspecified) | 15.1% (active)
CCCCC(CC)CNCc1cccn1CCN1CCOCC1 (stereo unspecified) | -0.53% (inactive)
O=C(c1cc(-c2ccc(O)cc2)on1)N1CCOCC1 | 27.7% (active)
Cc1cccc(N2CCN(Cc3nc(C4CC4)no3)CC2)n1 | -2.08% (inactive)

SMILES | max response
O=C(NCCN1CCN(C(=O)c2cccc([N+](=O)[O-])c2)CC1)C(=O)NCc1ccc(Cl)cc1 | 1.34% (inactive)
Cc1cc(NC(=O)c2cnn3cccnc23)n(-c2ccccc2)n1 | 0.387% (inactive)
COc1ccc(-n2nc3c(N4CCC(C(=O)NCc5ccccc5)CC4)nnc(C)c3c2C)cc1 | -13.3% (inactive)
Cc1ccccc1-c1nnc(SCC(=O)NCc2ccc3c(c2)OCO3)n1C | -2.35% (inactive)
COc1ccc(/C=N/OCc2ccccc2C#N)c(OC)c1 | 38% (active)
Cn1cc([N+](=O)[O-])c(C(=O)Nc2cnn(Cc3ccc(F)cc3)c2)n1 | 9.36% (inactive)
O=C(Nn1cnc2ccccc2c1=O)c1ccc(F)cc1Cl | 22.9% (active)
Fc1ccccc1OCCSc1nc2ccccc2o1 | 26.3% (active)
Cc1ccc2nc(-c3ccncc3)cc(C(=O)Nc3ccncc3)c2c1 | 6.6% (inactive)
CC(C)CC(COCc1ccc(Cl)cc1)N1CCN(C(=O)c2ccc(C(F)(F)F)cc2)CCC1=O (stereo unspecified) | -2.17% (inactive)
Cc1cccc(C(=O)NC(=S)N2CCN(c3ccc([N+](=O)[O-])cc3)CC2)c1 | -1.96% (inactive)
CC(=O)Nc1c2c(nn1-c1cccc(C)c1)CSC2 | 8.26% (inactive)
Cc1ccc(-n2c(C)cc(C(=O)CSc3nnc4ccccn34)c2C)cc1 | 39.3% (active)
COc1ccc(/C=C2/SC(=O)N(CCCCCC(=O)Nc3ccccc3C(=O)O)C2=S)cc1 | -7.35% (inactive)
COc1cccc(-c2nc3cc(C)ccc3o2)c1 | 47.1% (active)
COc1cc(NC(=O)c2ccc(-c3csc(C)n3)cc2)c(OC)cc1Cl | -4.02% (inactive)
NS(=O)(=O)c1ccc(NC(=O)COC(=O)c2c3c(nc4ccccc24)/C(=C\c2ccc4c(c2)OCO4)CCC3)cc1 | 42.8% (active)
COc1ccc(CNC(=O)CSc2n[nH]c(N)n2)cc1OC | -3.7% (inactive)
Cc1cc(-c2csc(N)n2)c(C)n1Cc1ccccc1 | 22.9% (active)
COc1ccc2[nH]cc(CCN3C(=O)c4ccc(C(=O)O)cc4C3=O)c2c1 | 21.7% (active)
CCc1ccc(C(=O)NN=C2CCCCCC2)s1 | 33% (active)
Cc1ccc(-n2c(SCC(=O)Nc3ccc4c(c3)OCO4)nnc2-c2ccccn2)cc1 | -4.03% (inactive)
CN1CCN(/N=C/c2c[nH]c3ccccc23)CC1 | 0.776% (inactive)
CCC(=O)c1ccc(OC(=O)/C=C/c2cc(OC)c(OC)c(OC)c2)cc1 | -6.8% (inactive)

SMILES | max response
O=[N+]([O-])c1cccc(/C=N/Nc2ncc(Br)cn2)c1 | 29.2% (active)
Cc1ccsc1C(=O)N[C@@H](C)c1nnc2ccccn12 | -2.38% (inactive)
CCSc1nc2sc3c(c2c(=O)[nH]1)CC(C)(C)OC3 | 0.89% (inactive)
O=C1c2ccccc2C(=O)N1CCC(c1ccccc1)c1ccco1 (stereo unspecified) | 24.4% (active)
CCc1ccc(/C=N/NC(=O)c2nnn(-c3nonc3N)c2CN2CCc3ccccc32)cc1 | 1.36% (inactive)
Cc1cccc(S(=O)(=O)N2CN(CC3CCCO3)c3nc4ccccc4nc32)c1 (stereo unspecified) | 12.8% (inactive)
CCN(CC)S(=O)(=O)c1ccc(N2CC(C(=O)NCc3cccnc3)CC2=O)cc1 (stereo unspecified) | -8.09% (inactive)
OC(CNCC1CCCO1)Cn1c2ccc(Br)cc2c2cc(Br)ccc21 (stereo unspecified) | -6.3% (inactive)
COc1ccc2oc(C(=O)NCC(Cc3ccccc3)N(C)C)c(C)c2c1 (stereo unspecified) | 12% (active)
S=C(NCCCc1ccccc1)Nc1ccc(Br)cc1 | 9.21% (inactive)
CCN(CC(=O)NCc1cccs1)C(=O)c1cccc(S(=O)(=O)Nc2ccccc2OC)c1 | -1.21% (inactive)
Cc1ccccc1-c1nc(C#N)c(NCc2ccco2)o1 | 8.49% (inactive)
Cc1cc(OCC(=O)NCC(O)c2ccccc2)c2c(C)c(C)c(=O)oc2c1 (stereo unspecified) | 8.74% (inactive)
O=[N+]([O-])C(=c1ccc2c(c1)N1C3=C(CCCC3)CC3CCCCC31N=2)[N+](=O)[O-] (stereo unspecified) | 6.06% (inactive)
CN(C)/N=C/c1cn(-c2ccccc2)nc1-c1cccnc1 | 6.55% (inactive)
Cc1cccc(NC(=O)N(Cc2cc3cc(C)cc(C)c3[nH]c2=O)CC2COCCO2)c1 (stereo unspecified) | -3.44% (inactive)
CCc1cc(C(=O)OC)c(NC(=O)CC2Sc3ccc(C(F)(F)F)cc3NC2=O)s1 (stereo unspecified) | 0.357% (inactive)
Cc1ccc(S(=O)(=O)N2CCN(CC(=O)N/N=C/c3ccc(Br)s3)CC2)cc1 | -1.09% (inactive)
CN(C)CCNc1ccc(-c2n[nH]c(=O)c3ccccc23)cc1[N+](=O)[O-] | -2.5% (inactive)
COC(=O)c1ccc(CNC(=O)c2ccc3oc(C(C)C)nc3c2)cc1 | 49.5% (active)
Cc1ccc(-c2nn(-c3ccccc3)cc2/C=C/C(=O)Nc2cccc(S(N)(=O)=O)c2)cc1 | 6.92% (inactive)
COc1cccc(NC(=O)CN(C)C(=O)/C=C/c2cc(OC)ccc2OC)c1 | -0.59% (inactive)
COc1ccc(Cc2nc3ccc(C(=O)N4CCC(N(C)C)C4)cc3o2)cc1 (stereo unspecified) | 7.38% (inactive)
C=CCNC(=O)c1ccccc1NC(=O)c1ccc(Cl)c(S(=O)(=O)Nc2cccc(C)c2C)c1 | 1.27% (inactive)

SMILES | max response
Cc1ccc(NC(=O)OCCNC(=O)c2ccncc2)cc1 | 19.8% (active)
C/C(=N\NC(=O)COc1c(C)cccc1C)c1cccs1 | 6.57% (inactive)
Cc1ccccc1CC1(CO)CCCN(Cc2ccc3c(c2)OCCO3)C1 (stereo unspecified) | -2.18% (inactive)
CC(=O)N1c2ccc(S(=O)(=O)N3CCCC(C(=O)Nc4ccc(C)cc4C)C3)cc2CC1C (stereo unspecified) | -0.234% (inactive)
Cc1ccc(C)c(-n2cc(CN3CCN(C(=O)c4ncn[nH]4)CC3)c(-c3ccccc3)n2)c1 | -1.39% (inactive)
COc1ccc(S(=O)(=O)N2CCCCCC2)cc1C(=O)OCC(=O)Nc1cc(C)on1 | -1.32% (inactive)
O=C(O)c1ccccc1C(=O)Nc1ccccc1[N+](=O)[O-] | 0.991% (inactive)
O=C(Nc1cccc(F)c1)NC1CCCc2ccccc21 (stereo unspecified) | -2.71% (inactive)
CC(=O)C1=C(C)NC(=O)NC1c1ccc2c(c1)OCO2 (stereo unspecified) | 0.903% (inactive)
O=C(COC(=O)c1ccc2c(c1)OCCO2)NCc1ccccc1 | 10.5% (inactive)
COc1cc(NC(=O)C2=CC(c3ccco3)=NS(=O)(=O)N2C)cc(OC)c1OC | 2.06% (inactive)
CCOc1ccccc1Nc1ccc(C(=O)O)cc1[N+](=O)[O-] | -4.22% (inactive)
COc1ccc(C(=O)N/N=C(\C)CC(=O)Nc2ccc(Cl)cn2)cc1 | 28.3% (active)
Cc1ccc(OCC(=O)Nc2ccc(-c3nc4ncccc4o3)cc2)cc1 | -0.121% (inactive)
COc1cc(NC(=S)NCCSc2ccc(C)cc2)cc(OC)c1 | 2.45% (inactive)
O=C(c1ccc(Br)o1)N(c1ccccn1)C1CCCCC1 | 0.638% (inactive)
O=C(O)Cc1ccc(NC(=O)Nc2cccc3ccccc23)cc1 | 0.207% (inactive)
Cn1ccc(NC(=O)Nc2ccc(Cl)cc2)n1 | 36.8% (active)
CN1CCN(C(=O)c2cnn(-c3ccccc3)c2NC(=O)c2ccc([N+](=O)[O-])cc2)CC1 | -1.78% (inactive)
COc1cc(NC(=O)c2ccccc2)c(OC)cc1NC(=O)Cc1ccccc1 | -0.835% (inactive)
CCOC(=O)NC(=O)/C(C#N)=C\c1ccccc1 | -1.84% (inactive)
Cc1ccc(CSc2nc(-c3ccccc3)c(C#N)c(=O)[nH]2)cc1 | -11.1% (inactive)
Cc1cc(=O)oc2cc(NC(=O)C3CC(=O)N(Cc4ccccc4)C3)ccc12 (stereo unspecified) | 5.63% (inactive)
O=C(C/C(=N\NC(=O)c1ccccc1Br)C(F)(F)F)c1cccs1 | -1.94% (inactive)
